Holding throughout (experiment): NCI-60 one-dose screen, 48 h (100 = growth as untreated, 0 = no growth, -100 = all killed)
In one test the test system is A549/ATCC NSCLC. The following applies: 10 µM unless noted.
A further test concerns COLO 205 colon. The following applies: 10 µM.
A further test relates to MALME-3M melanoma. Particulars: 10 µM unless noted.
For the next test, the system named is RXF 393 renal. The following applies: 10 µM unless noted.
For the next test, the system named is UACC-257 melanoma. Particulars: 10 µM unless noted.
Another test relates to HT29 colon. Particulars: 10 µM unless noted.
For the next test, the system named is SK-MEL-2 melanoma. The following applies: 10 µM unless noted.
For the next test, the system named is SN12C renal. The following applies: 10 µM unless noted.
In the next test the test system is UO-31 renal. The following applies: 10 µM unless noted.
A further test has as its system CAKI-1 renal. Particulars: 10 µM unless noted.
The next test relates to HL-60(TB) leukemia. The following applies: 10 µM unless noted.
A further test concerns OVCAR-4 ovarian. The following applies: 10 µM unless noted.
A further test deals with SK-OV-3 ovarian. Particulars: 10 µM unless noted.
The next test has as its system HS 578T breast. The following applies: 10 µM unless noted.
Another test deals with T-47D breast. Particulars: 10 µM unless noted.
The subject of a further test is BT-549 breast. The following applies: 10 µM.
The test system of the next test is MDA-MB-435 melanoma. Particulars: 10 µM unless noted.
Another test deals with U251 CNS. Particulars: 10 µM unless noted.
The test system of the next test is A498 renal. Particulars: 10 µM unless noted.
The next test has as its system OVCAR-8 ovarian. Particulars: 10 µM unless noted.

The panel holds about 83,000 compounds, 20% with a hit somewhere; the sample as a whole holds those more often.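 Note: values are percent growth. 100 is the growth of untreated cells, values between 100 and 0 indicate rising inhibition; between -100 and 0 indicates cell death.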 Activity calls are given as the source filed them. How the source made its calls: active means growth percent below 10; inactive means the rest.

On to `CC1([N+](=O)[O-])COP(=O)(Nc2ccc(F)cc2)OC1` (stereo not given), for which the growth in the test with A549/ATCC NSCLC was 98.5% (inactive); in the test with COLO 205 colon, 107% (inactive); with MALME-3M melanoma it was 110% (inactive); in the test on RXF 393 renal it was 100% (inactive); with UACC-257 melanoma it was 101% (inactive); with HT29 colon, 96.5% (inactive). Also, the growth in the test with SK-MEL-2 melanoma is 98% (inactive); in the test with SN12C renal, 111% (inactive); in the test on UO-31 renal, 73.9% (inactive); with CAKI-1 renal, 107% (inactive); with HL-60(TB) leukemia it was 90.4% (inactive); in the test with OVCAR-4 ovarian, 113% (inactive). The growth is 101% (inactive) with SK-OV-3 ovarian; 103% (inactive) in the test on HS 578T breast; 82.9% (inactive) in the test on T-47D breast; 96.8% (inactive) in the test on BT-549 breast; 110% (inactive) in the test with MDA-MB-435 melanoma.
With `COc1cc(CNCCc2ccc(Cl)cc2)cc(OC)c1O`, the growth in the test on A549/ATCC NSCLC was 89.8% (inactive); in the test on COLO 205 colon, 77.5% (inactive); with RXF 393 renal, 66.3% (inactive); with UACC-257 melanoma it was 90.2% (inactive); in the test with HT29 colon, 64.4% (inactive); in the test with U251 CNS, 58.5% (inactive). In addition, the growth with SK-MEL-2 melanoma was 27.8% (inactive); with SN12C renal, 75.5% (inactive); in the test with UO-31 renal, 61% (inactive); in the test with CAKI-1 renal, 58.4% (inactive); in the test on A498 renal, 66.3% (inactive); with HL-60(TB) leukemia, 54.4% (inactive). The growth with OVCAR-8 ovarian was 66.3% (inactive); in the test on OVCAR-4 ovarian it was 69% (inactive); in the test with SK-OV-3 ovarian it was 82.7% (inactive); in the test on HS 578T breast, 62.6% (inactive); in the test with T-47D breast it was 61.7% (inactive); in the test with BT-549 breast it was 71.8% (inactive).
For the compound `Cn1cnnc1[S-].[Au+].c1ccc([PH+](c2ccccc2)c2ccccc2)cc1`, the growth in the test with A549/ATCC NSCLC is 78.8% (inactive); in the test with COLO 205 colon, -10% (active); in the test with MALME-3M melanoma it was -38.1% (active); with RXF 393 renal, -78.6% (active); with UACC-257 melanoma, 22.9% (inactive); in the test with HT29 colon it was 39.8% (inactive). In addition, the growth was -43.1% (active) in the test with U251 CNS; 0.754% (active) in the test on SK-MEL-2 melanoma; 15.9% (inactive) in the test with SN12C renal; 48.5% (inactive) in the test on UO-31 renal; 23.6% (inactive) in the test with CAKI-1 renal; 64.7% (inactive) in the test with A498 renal. For the same compound, the growth in the test on HL-60(TB) leukemia was -12.7% (active); in the test on OVCAR-8 ovarian, 20.3% (inactive); in the test with OVCAR-4 ovarian, 38.9% (inactive); with HS 578T breast, 49.2% (inactive); in the test on T-47D breast, -16.6% (active); with BT-549 breast, 36.8% (inactive). Further, the growth in the test on MDA-MB-435 melanoma was 11.1% (inactive).
Take `COc1ccc(CN2CCN(Cc3ccccc3)CC2)c(O)c1`: the growth was 97.4% (inactive) in the test on A549/ATCC NSCLC; 95.5% (inactive) with COLO 205 colon; 98.4% (inactive) with MALME-3M melanoma; 105% (inactive) with RXF 393 renal; 105% (inactive) in the test on UACC-257 melanoma; 87.7% (inactive) in the test with HT29 colon. Besides, the growth was 95.1% (inactive) with U251 CNS; 89.9% (inactive) with SK-MEL-2 melanoma; 91.2% (inactive) in the test on SN12C renal; 68.7% (inactive) with UO-31 renal; 92.4% (inactive) with CAKI-1 renal; 95.5% (inactive) in the test with A498 renal. Besides, the growth was 91.9% (inactive) in the test on HL-60(TB) leukemia; 98.2% (inactive) with OVCAR-8 ovarian; 99.8% (inactive) in the test on OVCAR-4 ovarian; 95.7% (inactive) in the test with SK-OV-3 ovarian; 102% (inactive) in the test on HS 578T breast; 84.7% (inactive) in the test with T-47D breast. Also, the growth with BT-549 breast was 92% (inactive); in the test with MDA-MB-435 melanoma, 103% (inactive).
In the case of `CC(=O)O[C@@H]1C2=C(C)C3(CC3)[C@@](C)(O)C(=O)C2=C[C@@]1(C)CO`, the growth is 6.08% (active) with A549/ATCC NSCLC; -69.7% (active) in the test with MALME-3M melanoma; -89.6% (active) with RXF 393 renal; -34.7% (active) in the test with UACC-257 melanoma; 5.12% (active) in the test with HT29 colon; -2.05% (active) with U251 CNS. In addition, the growth was -42.2% (active) in the test on SK-MEL-2 melanoma; 12.4% (inactive) in the test with SN12C renal; -51% (active) with UO-31 renal; 3.26% (active) in the test with CAKI-1 renal; -4.61% (active) in the test with HL-60(TB) leukemia; 7.82% (active) in the test on OVCAR-8 ovarian. The growth with HS 578T breast was -9.28% (active); in the test on T-47D breast it was 7.72% (active); in the test with BT-549 breast, -32.6% (active); in the test with MDA-MB-435 melanoma it was -85% (active).
`O=C(N/N=C/c1ccc([N+](=O)[O-])o1)c1cc([N+](=O)[O-])cc([N+](=O)[O-])c1O`: the growth was 102% (inactive) in the test on A549/ATCC NSCLC; 107% (inactive) in the test with COLO 205 colon; 122% (inactive) in the test on MALME-3M melanoma; 102% (inactive) in the test on RXF 393 renal; 99.2% (inactive) in the test with UACC-257 melanoma; 97.4% (inactive) in the test on HT29 colon. Besides, the growth in the test with U251 CNS is 91.8% (inactive); in the test with UO-31 renal, 80% (inactive); with CAKI-1 renal, 88.5% (inactive); in the test with A498 renal it was 79.7% (inactive); in the test with HL-60(TB) leukemia, 93.5% (inactive); in the test with OVCAR-8 ovarian, 89.8% (inactive). Moreover, the growth in the test with OVCAR-4 ovarian is 106% (inactive); with SK-OV-3 ovarian, 101% (inactive); in the test on HS 578T breast it was 104% (inactive); in the test with T-47D breast, 93.5% (inactive); in the test on BT-549 breast, 103% (inactive); in the test with MDA-MB-435 melanoma, 98.3% (inactive).
Take `CCC[CH2][Sn]([CH2]CCC)([CH2]CCC)[O]C(=O)c1ccc(Cl)cc1Cl`: the growth with A549/ATCC NSCLC was -79.9% (active); with COLO 205 colon it was -68.8% (active); with MALME-3M melanoma it was -76.8% (active); with RXF 393 renal it was -88.5% (active); with UACC-257 melanoma, -94.8% (active); with HT29 colon it was -64.7% (active). Moreover, the growth in the test on U251 CNS is -85.8% (active); with SK-MEL-2 melanoma it was -73.6% (active); in the test with SN12C renal it was -83.9% (active); with UO-31 renal it was -86.9% (active); with CAKI-1 renal, -92.6% (active); with A498 renal, -85.3% (active). Also, the growth was -32.7% (active) in the test with HL-60(TB) leukemia; -63.6% (active) in the test on OVCAR-8 ovarian; -67.7% (active) in the test on OVCAR-4 ovarian; -96% (active) in the test with SK-OV-3 ovarian; -38.3% (active) in the test on HS 578T breast; -58.3% (active) in the test with T-47D breast. Moreover, the growth was -96% (active) in the test with BT-549 breast and -85.4% (active) with MDA-MB-435 melanoma.
Turning to `COc1cc(NCCCCCN=C(N)N)c2ncccc2c1`, the growth was 90.7% (inactive) in the test on A549/ATCC NSCLC; 54.9% (inactive) in the test with COLO 205 colon; 19.6% (inactive) with MALME-3M melanoma; 79.7% (inactive) with UACC-257 melanoma; 62.9% (inactive) in the test on HT29 colon; 28.1% (inactive) in the test on U251 CNS. Moreover, the growth with SK-MEL-2 melanoma is 43.3% (inactive); in the test on SN12C renal, 7.58% (active); in the test with UO-31 renal, 83.9% (inactive); in the test on CAKI-1 renal, 104% (inactive); in the test on A498 renal, 89.6% (inactive); in the test with OVCAR-8 ovarian it was 32.6% (inactive). Also, the growth in the test on OVCAR-4 ovarian was -12.1% (active); in the test with SK-OV-3 ovarian, 94.9% (inactive); with T-47D breast it was 11.8% (inactive); in the test with BT-549 breast, 38.7% (inactive); in the test on MDA-MB-435 melanoma, 104% (inactive).

Source of the values: PubChem BioAssay (NCI).
